Experimental findings from PubChem BioAssay (NCI) are described below.

A short description of assay [1]: NCI Yeast Anticancer Drug Screen. Data for the rad50 strain (AID 155).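 Note: 0% = growth of vehicle-only cultures of the same strain.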 The following applies: S. cerevisiae rad50 strain growth inhibition, stronger effect = higher value. The gist of the method:
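Inhibition values express reduced yeast growth in compound-treated cultures relative to vehicle-treated controls.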

Assay [2] is described as follows: NCI Yeast Anticancer Drug Screen. Data for the mec2-1 strain (AID 157). Conditions: S. cerevisiae mec2-1 strain, stronger effect = higher value. The gist of the method: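 Vehicle-treated cultures served as reference for growth inhibition of compound-exposed mec2-1 yeast.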
Assay [3] is described as follows: NCI Yeast Anticancer Drug Screen. Data for the sgs1 mgt1 strain (AID 161).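 Note: 0% = growth of cultures given vehicle only.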 The following applies: S. cerevisiae sgs1 mgt1 strain, stronger effect = higher value. In outline: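 Inhibition of yeast growth, normalised to vehicle-treated controls, is reported for a strain bearing genetic alterations in DNA damage repair.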
The nature of assay [4]: NCI Yeast Anticancer Drug Screen. Data for the cln2 rad14 strain (AID 165).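 Note: 0% = growth equal to vehicle treated cultures.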 The following applies: S. cerevisiae cln2 rad14 strain, stronger effect = higher value. In outline:
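Each compound was tested on cln2 rad14 yeast. Inhibition of growth was calculated against vehicle-exposed controls.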

Assay [5] can be described thus: NCI Yeast Anticancer Drug Screen. Data for the bub3 strain (AID 167). Conditions: S. cerevisiae bub3 mutant strain, stronger effect = higher value. The gist of the method: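 Steps: expose the mutant yeast strain to compound; grow alongside vehicle-treated cultures; measure growth; express inhibition against the vehicle cultures.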
Assay [6] can be described thus: NCI Yeast Anticancer Drug Screen. Data for the mlh1 rad18 strain (AID 175). Conditions: S. cerevisiae mlh1 rad18 strain growth inhibition, stronger effect = higher value. The gist of the method: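 Vehicle-treated cultures served as the reference for growth inhibition in a yeast strain carrying DNA damage repair alterations exposed to each compound.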
The mark [7] stands for this setting: at 5.0 µM (retest, dose inferred, filed as 0.5).
Setting [8] is: at 50.0 µM (retest, dose inferred, filed as 5.0).

The panel holds about 79,000 compounds, 15% with a hit somewhere; the sample as a whole holds those more often. Active and inactive are the calls of the source. Cut-off read from the data, not from the text of the source: active = growth inhibition above about 70%; inactive = the rest.

Regarding `CN(C)CCNc1ccc(O)c2sc3ccccc3c(=O)c12`, the growth inhibition in assay [1] (setting [7]) is 0% (inactive); in assay [1] (setting [8]), 82% (active); in assay [1] (at 50.0 µM) it was 81.8% (active); in assay [2] (setting [7]), -6% (inactive); in assay [2] (setting [8]), 56% (inactive); in assay [2] (at 50.0 µM), 42.8% (inactive). Also, the growth inhibition in assay [3] (setting [7]) is -7% (inactive); in assay [3] (setting [8]), 70% (active); in assay [3] (at 50.0 µM), 48.1% (inactive); in assay [4] (setting [7]), -7% (inactive); in assay [4] (setting [8]), 19% (inactive); in assay [4] (at 50.0 µM) it was 30.6% (inactive). Also, the growth inhibition in assay [5] (setting [7]) is -9% (inactive); in assay [5] (setting [8]) it was 3% (inactive); in assay [5] (at 50.0 µM) it was 33.4% (inactive); in assay [6] (setting [7]), -5% (inactive); in assay [6] (setting [8]), 81% (active); in assay [6] (at 50.0 µM) it was 51% (inactive).
Take `CCCCN(CCCC)CCC(O)(c1ccc(OC)c2ccccc12)C(O)(CCN(CCCC)CCCC)c1ccc(OC)c2ccccc12` (configuration not stated): the growth inhibition was 43% (inactive) in assay [1] (setting [7]); 99% (active) in assay [1] (setting [8]); 99.2% (active) in assay [1] (at 50.0 µM); -2% (inactive) in assay [2] (setting [7]); 100% (active) in assay [2] (setting [8]); 99.7% (active) in assay [2] (at 50.0 µM). Further, the growth inhibition was 60% (inactive) in assay [3] (setting [7]); 99% (active) in assay [3] (setting [8]); 99.6% (active) in assay [3] (at 50.0 µM); 35% (inactive) in assay [4] (setting [7]); 99% (active) in assay [4] (setting [8]); 98.9% (active) in assay [4] (at 50.0 µM). Moreover, the growth inhibition in assay [5] (setting [7]) was 39% (inactive); in assay [5] (setting [8]), 99% (active); in assay [5] (at 50.0 µM) it was 99.2% (active); in assay [6] (setting [7]), 52% (inactive); in assay [6] (setting [8]) it was 99% (active); in assay [6] (at 50.0 µM), 97.5% (active).
`O=C(N/C(=C\c1ccccc1Cl)c1nc2ccccc2s1)c1ccccc1`: the growth inhibition in assay [1] (setting [7]) is 20% (inactive); in assay [1] (setting [8]), 99% (active); in assay [1] (at 50.0 µM) it was 99% (active); in assay [2] (setting [7]), 13% (inactive); in assay [2] (setting [8]), 99% (active); in assay [2] (at 50.0 µM) it was 99.2% (active). For the same molecule, the growth inhibition in assay [3] (setting [7]) was 54% (inactive); in assay [3] (setting [8]), 99% (active); in assay [3] (at 50.0 µM) it was 99.2% (active); in assay [4] (setting [7]), 11% (inactive); in assay [4] (setting [8]), 99% (active); in assay [4] (at 50.0 µM), 99% (active). For the same molecule, the growth inhibition in assay [5] (setting [7]) is 30% (inactive); in assay [5] (setting [8]), 99% (active); in assay [5] (at 50.0 µM), 98.8% (active); in assay [6] (setting [7]) it was 20% (inactive); in assay [6] (setting [8]), 99% (active); in assay [6] (at 50.0 µM), 99.1% (active).
As for `O=Cc1ccc(O)c2ccccc12`, the growth inhibition was -3% (inactive) in assay [1] (setting [7]); 66% (inactive) in assay [1] (setting [8]); 63.2% (inactive) in assay [1] (at 50.0 µM); 1% (inactive) in assay [2] (setting [7]); 47% (inactive) in assay [2] (setting [8]); 76.6% (active) in assay [2] (at 50.0 µM). Further, the growth inhibition in assay [3] (setting [7]) is -9% (inactive); in assay [3] (setting [8]), 85% (active); in assay [3] (at 50.0 µM), 75.6% (active); in assay [4] (setting [7]) it was 1% (inactive); in assay [4] (setting [8]), 23% (inactive); in assay [4] (at 50.0 µM), 32.8% (inactive). The growth inhibition in assay [5] (setting [7]) was -1% (inactive); in assay [5] (setting [8]), 78% (active); in assay [5] (at 50.0 µM), 48% (inactive); in assay [6] (setting [7]), -5% (inactive); in assay [6] (setting [8]), 88% (active); in assay [6] (at 50.0 µM), 64.5% (inactive).
